This note sets out measurements from PubChem BioAssay (NCI).

About 83,000 compounds went through this panel and 20% of them were active in at least one assay; those are over-represented in the sample as a whole.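 Negative percent growth values reflect cell death: -40 means 40% of the cells present at the start died, and -100 means all died.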 Unmarked numbers belong to inactive results. Calls of active or inactive are those of the source.

For the assay, the system named is OVCAR-8 ovarian. In words: NCI-60 one-dose screen, 48 h (100 = growth as untreated, 0 = no growth, -100 = all killed). The conditions noted are these: 10 µM unless noted. The method, then: Growth inhibition of the OVCAR-8 human tumor cell line is measured as a screen for anti-cancer activity. Cells are grown in 96 well plates and exposed to the test compound for 48 hours. Compounds are tested at a single concentration, which is 10^-5 M for most compounds. The reported endpoint is percent growth (GI% or GIPRCNT), where numbers from 0 - 100% represent growth inhibition, and numbers from -100% - 0 represent cell death. For example, a value of 40 represents 60% growth inhibition. A value of 0 means no net growth occurred over the course of the experiment. A value of -40 indicates 40% of cells at the beginning of the experiment died by the end of the experiment. A value of -100 means all cells are dead at the end of the experiment.
NCI-60 Human Tumor Cell Lines Screen was performed using the standard one-dose NCI protocol, which is described in more detail at https://dtp.cancer.gov/discovery_development/nci-60/default.htm.
Compounds with GIPRCNT values below 10 were considered active. Activity score was based on GIPRCNT using the following formula: […]
Score is 0 for GIPRCNT values of 100 or above, 50 for GIPRCNT values of 0, and 100 for GIPRCNT values of -100.
For `CCn1c2ccccc2c2cc(C(=O)c3cccc4c3CCCN4)ccc21`, the growth was 113%. Under `CCOC(=O)[C@@H](C)C[C@H](Cc1ccccc1)NC(=O)c1csc([C@@H](C[C@H](C(C)C)N(C)C(=O)[C@@H](NC(=O)[C@H]2CCCCN2C)C(C)(C)C)OC(C)=O)n1` stands 6.71% (active). In the case of `COc1cccc2c1c(C(=O)c1ccco1)cn2Cc1ccc(F)cc1`, the growth was 108%. Under `Cn1cccc1C1CC(=O)N(CCC[Se]C#N)C1=O` (stereo not given) stands -51.5% (active); under `CCCCN1CCCC[C@@H]1C(=O)N[C@H](C(=O)N(C)[C@H](CCc1nc(C(=O)N[C@@H](Cc2ccccc2)C[C@H](C)C(=O)OC)cs1)C(C)C)[C@@H](C)CC`, 80.9%. The result for `CCc1ccccc1[C@@H]1C[C@]2(C)CCO[C@@H]2OO1` reads 96%.

Consider `COC(=O)[C@@H](C)C[C@H](Cc1ccc2ccccc2c1)NC(=O)c1csc([C@@H](C[C@H](C(C)C)N(C)C(=O)[C@@H](NC(=O)[C@H]2CCCCN2C)C(C)C)OC(C)=O)n1`, for which the growth was 37.9%. Under `CC(=O)[C@H]1CC[C@H]2[C@@H]3CC[C@H]4C[C@H](N)CC[C@]4(C)[C@H]3CC[C@]12C` stands 90%; under `CCC1CN1CCCCN1CC1CC` (stereo not given), 101%; under `COC(=O)[C@@]1(C)CC[C@]2(C)CC[C@]3(C)C4=CC(=O)c5c(cc(O)c(O)c5C)[C@]4(C)CC[C@@]3(C)[C@@H]2C1`, 60.4%. The result for `CCCCN1CCCC[C@@H]1C(=O)N[C@H](C(=O)N(C)[C@H](C[C@@H](OC(C)=O)c1nc(C(=O)NC2CCC(C(=O)OC)CC2)cs1)C(C)C)C(C)C` (stereo not given in full) reads 24.6%. The result for `COC(=O)[C@H](C[C@H](Cc1ccccc1)NC(=O)c1csc([C@@H](C[C@H](C(C)C)N(C)C(=O)[C@@H](NC(=O)[C@H]2CCCCN2C)C(C)C)OC(C)=O)n1)NC(=O)OCc1ccccc1` reads 22% [8.5 µM]; that for `COc1cc(/C=C/[N+](=O)[O-])cc(OC)c1`, 13.8%; that for `CC(=O)c1ccc(C(=O)NCC2CCC3(CC2)OOC2(CCCCC2)OO3)cc1`, 84.6%.

`CC(=O)OC[C@]1(C)C=C2C(=O)[C@](C)(O)C3(CC3)C(C)=C2[C@H]1O`: the growth is -0.446% (active). The result for `CCCCCCCCCCCCCCCCCCOc1ccccc1COP(=O)(O)OOCC[N+](C)(C)C` reads -30.5% (active). Under `COC(=O)[C@@H](C)C[C@H](Cc1ccccc1)NC(=O)c1nc([C@@H](C[C@H](C(C)C)N(C)C(=O)[C@@H](NC(=O)[C@H]2CCCCN2C)C(C)C)OC(C)=O)sc1C(C)C` stands 2.95% (active); under `ClCCN(CCCl)c1ccc(OCc2ccccc2)cc1`, 55.8%. Under `CCOC(=O)c1c(C)n(Cc2ccccc2)c2cc(CN(C)C)c(O)cc12` stands 80.7%; under `C#Cc1ccc2c(c1)C(c1ccccc1F)=NCC(=O)N2C`, 63.9%. As for `CC1=C(CNO)C2=C(C)C3(CC3)[C@@](C)(O)C(=O)C2=C1`, the growth is 34.5%. The result for `CC(=O)O[C@H]1C(=O)[C@@]2(C)[C@H]([C@H](OC(=O)c3ccccc3)[C@]3(O)C[C@H](OC(=O)[C@H](OC(=O)OC[C@H]4COC(C)(C)O4)[C@@H](NC(=O)c4ccccc4)c4ccccc4)C(C)=C1C3(C)C)[C@]1(OC(C)=O)CO[C@@H]1C[C@@H]2O` reads 15.9%; that for `COc1ccc(N(CC(=O)NCCC[Te]c2ccccc2)C(=O)CCSC2=C(C)C(=O)c3ccccc3C2=O)cc1`, 8.05% (active); that for `O=C(CC1(O)C(=O)Nc2ccc(Br)cc21)c1ccc(C(=O)NCC2CCC3(CC2)OOC2(CCCCC2)OO3)cc1` (stereo not given), 41.7%. The result for `COC(=O)[C@@H](C)C[C@H](Cc1ccccc1)NC(=O)c1csc([C@@H](C[C@H](C(C)C)N(C)C(=O)[C@@H](NC(=O)[C@H]2CCCCN2C)C2CC2)OC(C)=O)n1` reads 22.2%; that for `Clc1ccc(CSC(Cn2ccnc2)c2ccc(Cl)cc2Cl)cc1` (stereo not given), 14.3%. Under `COc1cc(C=Nc2cccc(C(=O)O)c2)ccc1N(CCCl)CCCl` stands 95.2%. As to `C[N+](C)(C)Cc1cc(Cl)ccc1O`, the growth is 99.4%. Under `COC(=O)[C@@H](C)C[C@H](Cc1ccccc1)NC(=O)c1csc([C@@H](C[C@H](C(C)C)N(C)C(=O)[C@@H](NC(=O)C23CC(NC(C)=O)(C2)C3)C2CC2)OC(C)=O)n1` stands 69.1%. As for `CC(=O)O[C@H](C[C@H](C(C)C)N(C)C(=O)[C@@H](NC(=O)[C@H]1CCCCN1C)C(C)(C)C)c1nc(C(=O)N[C@@H](Cc2ccccc2)C[C@H](C)C(=O)O)cs1`, the growth is 8.74% (active).

Consider `COc1ccc(N(CC(=O)NCCC[Te]c2ccccc2)C(=O)CNC(=O)OC(C)(C)C)cc1`, for which the growth is 9.87% (active).

As to `CCOc1ccccc1C(=O)OCC(Cl)(Cl)Cl`, the growth was 102%. The result for `ClCCN(CCCl)c1nc(Cl)c(C2CC(c3ccccc3)=NN2c2cc(Cl)cc(Cl)c2)s1` (stereo not given) reads 100%. The result for `CCNc1nc(Cl)nc(NCC)n1` reads 58.9%; that for `COc1cc2c(c(OC)c1OC)-c1ccc([O-])c(=O)cc1[C@@H](NC(C)=O)CC2.COc1cc2c(c(OC)c1OC)-c1ccc([O-])c(=O)cc1[C@@H](NC(C)=O)CC2.[Cu+2]`, 23.2%; that for `CC1CN1CCCCN1CC1C` (stereo not given), 102%. Under `CC(C)CCC(=O)O[C@H]1CC[C@H]2[C@@H]3CCC4=CC(=O)CC[C@]4(C)[C@H]3CC[C@]12C` stands 104%; under `Cc1cc(N(CCCl)CCCl)ccc1C=Nc1ccccc1-c1ccccc1`, 74%; under `C=CCn1cc(C=C2C(=O)N(C)C(=O)N(C)C2=O)c2ccccc21`, 83.1%.

Turning to `O=C(CCCCCCC(=O)Nc1ccc(N(CCCl)CCCl)cc1)NO`, the growth is 19.3%.
